The list is not random: actives were taken first. Their share in the collection is about 8%.
HCV inh: qHTS Assay for Inhibitors of Hepatitis C Virus (HCV); actives 3.4% (n = 340,000); Huh7.5.1 HCVcc-Cre infection, luciferase reporter, 44 h; Potency, µM (series often up to 41.8 µM), inactives show at the top dose activity change, negative = inhibition, most hits filed as inhibitors; active = well fitted inhibition curve with a large enough effect; inconclusive = small, poorly fitted or top-dose-only effect, or another doubt; inactive = no such curve, though single readings can be large or run the other way; note: potency is the fitted concentration of half-maximal effect; % is set by controls: 0 for no effect and ±100 for the full control effect
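Infectious HCV cell culture screen: compound-treated cells (1,000/well, pre-plated 4 h) are infected with HCVcc-Cre at roughly 0.5 moi and grown 44 h. Infection is quantified by luciferase signal after 15 min substrate incubation at room temperature.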
SARS PLpro yeast: qHTS of Yeast-based Assay for SARS-CoV PLP. S. cerevisiae expressing SARS-CoV PLpro, growth rescue. Potency, µM (titrated, usually from 32.9 µM), inactives show top-dose activity, positive = growth rescue, actives largely listed as activators. actives 0.19% (n = 330,000). AID 485353, 2010; calls by dose curve; note: potency is the fitted concentration of half-maximal effect; 0% is about no effect; nearly all actives have a fitted effect of over 55% in size
MARV entry inh: qHTS for inhibitors of binding or entry into cells for Marburg Virus. Marburg virus pseudotyped entry inhibition, cell reporter. Potency, µM (doses to about 37.8 µM), for the others: at the highest dose activity change, negative = inhibition, usual class: inhibitors. actives 1.8% (n = 300,000); calls by dose curve; tested in HEK293 cells; note: potency is the fitted concentration of half-maximal effect; % is set by controls: 0 for no effect and ±100 for the full control effect
HCMV inh: qHTS Assay for inhibitors of the human cytomegalovirus (HCMV); activity change, negative = inhibition, % at 57.5 µM; HFF cells, HCMV-luciferase reporter, 72 h; hits give low values; actives 4.5% (n = 410,000); in the data active = activity change below about -60%; inconclusive = no clear call, values can overlap the other calls; inactive = above about -39%; note: % is set by controls: 0 for no effect and ±100 for the full control effect
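Luciferase read-out from HCMV-luciferase-infected HFFs (MOI 1 PFU/cell) 72 h post infection at 37C; compounds added after 16 h cell attachment; activity normalized between buffer-only basal and Salinomycin (10uM) inhibitor controls.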
FMDV inh: High Throughput Screening for Foot and Mouth Disease Virus Antivirals | FMDV antiviral cell-based qHTS | AID 1159524, 2015 | Potency, µM (titrated, usually from 57.9 µM), for inactives: at the top dose activity change, negative = inhibition, usual class: inhibitors | actives 1.2% (n = 410,000); calls by dose curve; tested in HEK293T cells; note: read-out not given here; potency is the fitted concentration of half-maximal effect; % is set by controls: 0 for no effect and ±100 for the full control effect; nearly all actives have a fitted effect of over 45% in size
LASV entry inh: qHTS for Inhibitors of binding or entry into cells for Lassa Virus; Lassa virus pseudotype entry inhibition, cell reporter; Potency, µM (doses to about 37.9 µM), for inactives: top-dose activity change, negative = inhibition, actives largely listed as inhibitors; actives 1.2% (n = 300,000); AID 540256, 2011; calls by dose curve; tested in HEK293 cells; note: potency is the fitted concentration of half-maximal effect; % is set by controls: 0 for no effect and ±100 for the full control effect; nearly all actives have a fitted effect of over 50% in size
* hit, by the source's call; ? = inconclusive; . = no result shown; ! = repeats disagree; [ ] = another dose, or the depositor's remark.

SMILES | HCV inh | SARS PLpro yeast | MARV entry inh | HCMV inh | FMDV inh | LASV entry inh
CCc1cccc(NS(=O)(=O)c2ccc3c(c2)NC(=O)C(C)S3)c1 (stereo unspecified) | ? | 4% | . | 0 | 2% | .
Cn1ccc2cc(S(=O)(=O)N3CCN(C(=O)Nc4ccccc4F)CC3)ccc21 | . | . | . | 6 | -3% | -18%[46.1 µM]
Cc1ccsc1C(=O)Nc1cc(C(C)(C)C)nn1-c1ccccc1 | ? | -4% | 18% | -110* | -19% | -21%
COc1cc2c(cc1OC)C1O[C@](CCCCN3C(=O)c4ccccc4C3=O)(C2)Oc2c1c(=O)oc1ccc(F)cc21 | . | -3%[6.58 µM] | 2%[14.2 µM] | . | . | .
Cc1oc(C(=O)Nc2ccc(O)cc2)cc1COc1ccccc1 | ? | -8% | ? | -36 | 16% | 20µM*
CN(Cc1ccc(OC(F)F)cc1)C(=O)c1cccc(S(=O)(=O)N2CCN(c3ccccc3)CC2)c1 | 5µM* | . | . | -63* | 20µM* | .
Cc1c(CC(=O)NCCc2ccccc2F)c(=O)oc2c(C)c3occ(C(C)(C)C)c3cc12 | . | . | 16%[46.1 µM] | -78* | -21% | -3%[46.1 µM]
CC(=O)c1cc(-c2ccccc2)n(CCC(=O)Nc2nc3c(C)cccc3s2)c1C | . | . | . | 0 | 9% | 14%[46.1 µM]
Cc1ccc(NC(=O)C2CCN(S(=O)(=O)c3ccc4c(c3)NC(=O)C(C)S4)CC2)cc1C (stereo unspecified) | ? | -1% | ? | -62* | ? | ?
CCOC(=O)c1cnc(-c2ccccc2)nc1-c1ccccc1 | -12% | -18% | ? | -102* | -9% | -7%[46.1 µM]
CN1c2ccccc2C(C)(C)[C@]12C=Cc1cc(O)ccc1O2 | 13µM* | 1% | ? | ? | ? | -16%
COc1ccc(-n2c(=S)[nH]c3ccccc32)cc1 | 3% | 30% | 14% | 44 | 0% | -1%
Cc1nc2ccc(NC(=O)c3cccc(S(=O)(=O)N(C)c4ccccc4)c3)cc2s1 | 10µM* | 4% | 18µM* | . | 25µM* | ?
CCCC[C@H](CCC(=O)Nc1ccc(C(=O)OC)cc1)C(=O)O | . | . | 18%[46.1 µM] | . | . | .
CN(C)CC1CCC/C(=C\c2ccc(OC(=O)/C=C/c3ccc(Cl)c(Cl)c3)cc2)C1=O (stereo unspecified) | ? | . | ? | -29 | 40µM* | 12%
CCOC(=O)c1c(S(=O)(=O)N2CCCC(C(=O)Nc3cc(C)ccc3OC)C2)c(C)n(C)c1C (stereo unspecified) | . | . | . | 10 | ? | 8%[46.1 µM]
CC1(C)CC(N2CCCC2)=CC(=[N+]2CCCCCC2)C1 | ? | 2% | 1.5µM* | -98* | ? | ?
NC(=O)CC(NC(=O)Cc1ccc(Br)cc1)c1ccc(N2CCc3ccccc3C2)c([N+](=O)[O-])c1 (stereo unspecified) | 6% | -4% | . | -12 | -10% | .
O=c1[nH]c(=O)n([C@H]2C[C@H](O)[C@@H](CO)O2)cc1F | ? | 3% | ? | -67* | -16% | 0.29µM*
COc1ccc(CCNCc2ccc(OCc3ccc(Cl)nc3)c(OC)c2)cc1OC | ? | 11% | 13µM* | -25 | 0% | 2%
CCCC(O)(c1ccc(OC)cc1)C(CN1CCOCC1)c1ccc(Cl)cc1 (stereo unspecified) | -10% | -2% | . | 16 | -27% | .
COc1ccc(Cl)cc1NC(=O)NC(C)C | ? | 0% | . | -101* | -9% | .
CN1OC(C)(CC(=O)NCc2nccs2)N=C1c1cccc(Br)c1 (stereo unspecified) | . | . | . | -11 | . | .
COc1ccc(-c2ccc(NC(=O)c3ccco3)cc2)nn1 | -20% | -1% | ? | 7 | 11µM* | ?
Cc1ccc(CNC(=O)c2cc3c(=O)n4ccccc4nc3n(Cc3ccco3)c2=N)cc1 | ? | -2% | 3% | -26 | ? | 11%
SMILES | HCV inh | SARS PLpro yeast | MARV entry inh | HCMV inh | FMDV inh | LASV entry inh
Cc1ccc2nc3n(c(=O)c2c1)-c1cc2ccccc2cc1C(=O)NC3Cc1ccc(O)cc1 (stereo unspecified) | . | . | . | -92* | ? | .
COc1ccc(N(Cc2cccs2)C(=O)c2ccc(C(C)(C)C)cc2)cc1 | . | . | ? | -9 | -4% | -2%[46.1 µM]
Cc1nc(N2CCCCC2)c2c(C)c(C(=O)Nc3cccc(C(F)(F)F)c3)sc2n1 | 25µM* | -3% | . | -60* | ? | .
CCc1nc2cc(C(=O)N3CCC[C@H]3C(=O)OC)cc(NC(=O)c3ccccc3OC)c2n1C | . | . | . | . | -1% | .
COCCN(C)C(=O)c1cnn(-c2nccc(-c3cc(OC)ccc3OC)n2)c1C | . | . | . | . | 22% | .
Cc1ccc(C)n1C1C(=O)N(Cc2ccc(C(F)(F)F)cc2)c2ccc(F)cc21 (stereo unspecified) | . | . | . | 0 | . | .
Cc1ccc2c(c1)c(=O)c(C(=O)c1ccccc1)cn2Cc1ccccc1F | . | . | 14%[46.1 µM] | -23 | -27% | -8%[46.1 µM]
CCOC(=O)CCC(=O)NNC(=O)COc1ccc(C(C)C)cc1Br | 11% | 0% | . | 13 | 0% | .
CCCOc1c(OC)cccc1C1CC(=O)Nc2cc3c(cc21)OCCO3 (stereo unspecified) | ? | -17% | ? | 21 | 0% | ?
Cc1ccc(-c2nc(-c3ccccc3)no2)c(Cl)c1 | 6% | -5% | . | -79* | -38% | .
COc1ccc(OCCNc2cc(Cl)ccc2[N+](=O)[O-])cc1 | ? | 3% | 1% | -65* | . | 4%
Cc1cc(C)c2nc(C)cc(N/N=C/c3ccc(O)cc3)c2c1 | 11µM* | 0% | ? | -100* | 0% | ?
CC(NC(=O)c1cccc(S(=O)(=O)N2CCN(Cc3ccccc3)CC2)c1)c1ccc(Cl)cc1 (stereo unspecified) | ? | 0% | ? | -14 | -29% | 0.89µM*
Cc1ccc(-c2nc3ccccn3c2Nc2ccc3c(c2)OCO3)o1 | . | . | -10%[46.1 µM] | -101* | -23% | 28%[46.1 µM]
CC(=O)c1sc(N/N=C\c2ccc(Br)cc2)nc1C | -17% | -12% | -1% | -14 | 19% | ?
O=C(/C=N\O)NCCCN1CCOCC1 | . | . | -36% | . | . | .
NCCCC[C@H]1CN=C(N)N1CCCCC1CCCCC1 | 15% | . | . | -82* | -9% | .
Oc1ccccc1N1CCN(c2ncnc3scc(-c4ccc(F)cc4)c23)CC1 | 11µM* | . | ? | -81* | -10% | ?
CS(=O)(=O)c1ccc(Cl)c(NC(=O)COC(=O)CNC(=O)c2ccccc2)c1 | 2% | 3% | ? | 4 | 5% | 14%
CC(C)C[C@H](NC(=O)c1[nH]cnc1C(=O)N[C@@H](Cc1ccccc1)C(=O)OC(C)(C)C)C(=O)OC(C)(C)C | ? | 0% | . | -89* | -13% | .
